Values joined by “and” are separate entries in the source; they are usually repeats but may differ in a detail not shown here. Identical values can stand only once. Compounds without any hit were thinned out: in the full panel of roughly 79,000, 15% have a hit. Cut-off read from the data, not from the text of the source: active = growth inhibition above about 70%; inactive = the rest.
Experiments:
[1] = NCI Yeast Anticancer Drug Screen. Data for the rad50 strain (AID 155);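 note: 0% = growth of vehicle-only cultures of the same strain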; details: S. cerevisiae rad50 strain growth inhibition; at 50.0 µM; hits give high values
Summary of the method: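 Readout: growth inhibition relative to vehicle-treated cultures. Compound exposure was carried out in a genetically defined yeast strain deficient in DNA damage repair.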

[2] = NCI Yeast Anticancer Drug Screen. Data for the mec2-1 strain (AID 157); details: S. cerevisiae mec2-1 strain, at 50.0 µM, hits give high values
Summary of the method: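 Strain: mec2-1 (DNA repair/cell cycle alteration). Compound exposure, then growth measured; inhibition expressed relative to vehicle.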

[3] = NCI Yeast Anticancer Drug Screen. Data for the sgs1 mgt1 strain (AID 161);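 note: 0% = growth of cultures given vehicle only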; details: S. cerevisiae sgs1 mgt1 strain, at 50.0 µM, hits give high values
Summary of the method: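 Genetically altered yeast, compound exposure, growth inhibition relative to vehicle.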

[4] = NCI Yeast Anticancer Drug Screen. Data for the cln2 rad14 strain (AID 165);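 note: 0% = growth equal to vehicle treated cultures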; details: S. cerevisiae cln2 rad14 strain, at 50.0 µM, hits give high values
Summary of the method: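 Compounds are applied to the cln2 rad14 yeast strain, and growth is then compared with that of vehicle-treated cultures to give inhibition.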

[5] = NCI Yeast Anticancer Drug Screen. Data for the bub3 strain (AID 167); details: S. cerevisiae bub3 mutant strain, at 50.0 µM, hits give high values
Summary of the method: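 Readout: yeast growth inhibition, expressed relative to vehicle-only wells. The test organism is a mutant strain from a panel with lesions in DNA repair or checkpoint genes.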

[6] = NCI Yeast Anticancer Drug Screen. Data for the mlh1 rad18 strain (AID 175); details: S. cerevisiae mlh1 rad18 strain growth inhibition; at 50.0 µM; hits give high values
Summary of the method: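 Read-out is yeast growth inhibition, calculated against vehicle-only controls. The compound was applied to a strain engineered with DNA damage repair alterations.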

Measured: growth inhibition

CCCOC(=O)c1ccc(OCC)cc1
inactive: [1] 22.4% and -20.6% | [2] 8.2% and -9.8% | [3] 12.6% and 3.1% | [4] -8% and -42.6% | [5] -11.2% and -16.6% | [6] 15.2% and -23.6%

O=C1O/C(=C(/C(=O)O)c2ccc(O)cc2)C(O)=C1c1cc2c3c(c(O)cc(C4=C(O)/C(=C(\C(=O)O)c5ccc(O)cc5)OC4=O)c3c1)OC2=O
inactive: [1] -12.8% and -7% | [2] -7.25% and -10.4% | [3] -8.55% and 5.6% | [4] -0.65% and -9.85% | [5] -5% and -1.65% | [6] 3.4% and 4.6%

CCOC(=O)c1ccc(N=[N+]([O-])c2ccc(C(=O)OCC)cc2)cc1
inactive: [1] -10.8% and -4.1% | [2] -4.95% and -4.3% | [3] 2.8% and -7.65% | [4] -6% and -3.25% | [5] -40.5% and -19.9% | [6] -13.4% and 19.8%

CCCCc1c(C#N)c(=O)n2c(N)c(C(=O)OCC)cnc2c1SC
inactive: [1] -8.45% and 11.1% | [2] -3.4% and 14.9% | [3] 8.3% and -12.1% | [4] -7.6% and -34% | [5] 5.65% and -7.9% | [6] 9.15% and -5.05%

CC(OC(=O)c1ccccc1)C(OC(=O)c1ccccc1)C(OC(=O)c1ccccc1)c1cnn(-c2ccccc2)n1 (stereo not drawn)
inactive: [1] 14.8% and 35.7% | [2] -2.35% and -1.9% | [3] 24.8% and 3.35% | [4] 19.1% and -9.45% | [5] 10.1% and 16.1% | [6] 6.7% and 32%

OC/C=C/c1ccccc1
inactive: [1] 5.7% and 14.7% | [2] 6.7% and -3.15% | [3] 12.1% and -16.6% | [4] 10.1% and -2.55% | [5] 2.65% and 12.1% | [6] 14.7% and -8.85%

CC(O)c1nc2c([nH]1)c(=O)n(C)c(=O)n2C (stereo not drawn)
inactive: [1] -4.3% and -3.1% | [2] -6.2% and -8.9% | [3] -5.6% and -2% | [4] -30.3% and -16.9% | [5] 5.7% and -13.9% | [6] 9.15% and -23.2%

CC(Cc1ccccc1)NC(=O)c1ccccc1 (stereo not drawn)
inactive: [1] 18.2% and 5.45% | [2] 3.3% and -1.1% | [3] -19.9% and -2.25% | [4] -93.5% and -7.65% | [5] -14.9% and 2.45% | [6] 7.4% and -5.3%

CC(CC(=O)O)C(C(=O)O)C(=O)O (stereo not drawn)
inactive: [1] 0.4% and 7.6% | [2] -25.9% and 2.4% | [3] -33.5% and -16.6% | [4] -32.2% and 0.4% | [5] -21.8% and 8.7% | [6] -18.3% and -7.75%

O=C(O)CSc1ccccc1C(=O)O
inactive: [1] -1.35% and -7.9% | [2] -11.9% and -40.9% | [3] 1.6% and -35.4% | [4] -27.9% and 22.3% | [5] 6.15% and -33.8% | [6] -17.9% and -4.25%

O=C(O)C(Cc1ccc(O)cc1)NS(=O)(=O)Cc1ccccc1 (stereo not drawn)
inactive: [1] -12.8% and 7.15% | [2] -5.85% and 17.5% | [3] -3.1% and 14.7% | [4] 0.4% and -22.2% | [5] -55.3% and 19.9% | [6] -19.1% and 3.8%

Nc1ncnc2c1ncn2C1(CO)OC(CO)C(O)C1O (stereo not drawn)
inactive: [1] 13.7% and 3.2% | [2] -9.1% and -6.15% | [3] -13.9% and -0.2% | [4] -0.65% and -23.2% | [5] 5% and 19.4% | [6] 11.2% and -1.25%

O=C1OC(=O)C2C3CCCCC3=C3CCCCC3C12 (stereo not drawn)
inactive: [1] 2.7% and 11.1% | [2] 41.5% and -8.4% | [3] -3.25% and 4.25% | [4] 8.6% and -9.1% | [5] 22.2% and 3.9% | [6] -5.3% and 13.6%

COC1OC(COC(=O)c2ccccc2)C(OC(=O)c2ccccc2)C1OC(=O)c1ccccc1 (stereo not drawn)
inactive: [1] -15.4% and 7.8% | [2] -2.5% and -10.2% | [3] -3.65% and -3.95% | [4] -28.1% and -21.9% | [5] 15.9% and -0.85% | [6] 9% and 4.6%

CC1CCC2(OC1)OC1CC3C4CCC5CC(O)CCC5(C)C4CCC3(C)C1C2C (stereo not drawn)
inactive: [1] 22.4% and -15.3% | [2] -29.8% and -19.3% | [3] 2.45% and -24.1% | [4] 7.15% and 0.8% | [5] 9.4% and -9.1% | [6] 26.8% and -12.7%

Cc1ccc(S(=O)(=O)Oc2cc(N)c3c(n2)CCC3)cc1
inactive: [1] -4.7% and 5.5% | [2] -13.6% and -7.8% | [3] 7.8% and -23.3% | [4] -48.2% and 6.55% | [5] -16.2% and -0.65% | [6] -3.45% and 0.5%

CC(C)CCC(N)C(=O)O (stereo not drawn)
inactive: [1] -11.7% and 0.15% | [2] -14.9% and -0.55% | [3] -11.5% and -6% | [4] -42.5% and -15.7% | [5] -3.25% and 3.75% | [6] -22.6% and -2%

c1ccc([P+](Cc2ccccc2C[P+](c2ccccc2)(c2ccccc2)c2ccccc2)(c2ccccc2)c2ccccc2)cc1
inactive: [1] -15% and 20.1% | [2] -20.9% and 6.8% | [3] -5.3% and 7.25% | [4] -8.25% and 14.8% | [5] 1.6% and 7.8% | [6] -50% and 12.3%

From PubChem BioAssay (NCI)
